What all share (experiment): PBM; 200 nM protein, PBS
Settings in all cases: dsDNA, one strand shown

Experiment [1] has as its target NKX2-5 (Homo sapiens, UniProt P52952 125-210, R139K).
For experiment [2], the target named is T1, NKX2-4 (Homo sapiens, UniProt Q9H2Z4 175-261, P217L).
T1 sequence: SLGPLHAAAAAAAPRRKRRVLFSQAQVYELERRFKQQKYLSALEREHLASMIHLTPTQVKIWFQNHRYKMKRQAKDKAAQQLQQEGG

For experiment [3], the target named is T2, NKX2-4 (Homo sapiens, UniProt Q9H2Z4 175-261, T231S).
T2 sequence: T1 sequence with L43P, T57S

The target in experiment [4] is T3, NKX2-4 (Homo sapiens, UniProt Q9H2Z4 175-261).
T3 sequence: T1 sequence with L43P

In experiment [5] the target is T4, NKX2-6 (Homo sapiens, UniProt A6NCS4 118-204, R150C).
T4 sequence: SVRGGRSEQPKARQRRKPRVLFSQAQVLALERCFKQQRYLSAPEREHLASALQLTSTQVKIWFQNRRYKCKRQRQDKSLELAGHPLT

The target in experiment [6] is ALX1 (Homo sapiens, UniProt Q15699 118-204, L144V).
Chain of ALX1 (Homo sapiens, UniProt Q15699 118-204, L144V) (Q15699 118-204 L144V): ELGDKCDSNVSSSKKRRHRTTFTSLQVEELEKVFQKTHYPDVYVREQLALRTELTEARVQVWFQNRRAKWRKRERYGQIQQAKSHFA
Experiment [7] deals with T5, NKX2-6 (Homo sapiens, UniProt A6NCS4 118-204).
T5 sequence: T4 sequence with C33R

Experiment [8] deals with ALX1 (Homo sapiens, UniProt Q15699 118-204, L144R).
Chain of ALX1 (Homo sapiens, UniProt Q15699 118-204, L144R) (Q15699 118-204 L144R): as the sequence (Q15699 118-204 L144V) above, with V27R counted along it
For experiment [9], the target named is T6, NKX2-4 (Homo sapiens, UniProt Q9H2Z4 175-261, R246Q).
T6 sequence: T1 sequence with L43P, R72Q

For experiment [10], the target named is T7, NKX2-6 (Homo sapiens, UniProt A6NCS4 118-204, F151L).
T7 sequence: T4 sequence with C33R, F34L

Experiment [11] addresses ALX1 (Homo sapiens, UniProt Q15699 118-204).
Experiment [12] concerns the target NKX2-5 (Homo sapiens, UniProt P52952 125-210).
The target in experiment [13] is T8, VENTX (Homo sapiens, UniProt O95231 78-163, R121Q).
T8 sequence: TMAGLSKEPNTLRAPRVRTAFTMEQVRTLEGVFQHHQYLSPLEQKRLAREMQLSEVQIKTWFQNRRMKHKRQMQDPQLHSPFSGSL

For experiment [14], the target named is T9, VENTX (Homo sapiens, UniProt O95231 78-163).
T9 sequence: T8 sequence with Q44R

For experiment [15], the target named is T10, VENTX (Homo sapiens, UniProt O95231 78-163, Y115F).
T10 sequence: T8 sequence with Y38F, Q44R

The target of experiment [16] is HOXB4 (Homo sapiens, UniProt P17483 148-234).
Chain of HOXB4 (Homo sapiens, UniProt P17483 148-234) (P17483 148-234): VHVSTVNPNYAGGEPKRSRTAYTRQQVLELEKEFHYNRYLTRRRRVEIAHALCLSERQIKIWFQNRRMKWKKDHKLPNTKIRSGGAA
The target in experiment [17] is HOXB4 (Homo sapiens, UniProt P17483 148-234, V174I).
Chain of HOXB4 (Homo sapiens, UniProt P17483 148-234, V174I) (P17483 148-234 V174I): as the sequence (P17483 148-234) above, with V27I counted along it
For experiment [18], the target named is HOXB9 (Homo sapiens, UniProt P17482 171-250, R186Q).
Chain of HOXB9 (P17482 171-250 R186Q): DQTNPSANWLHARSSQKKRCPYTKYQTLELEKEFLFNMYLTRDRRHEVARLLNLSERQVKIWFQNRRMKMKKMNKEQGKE
The target of experiment [19] is NKX3-2 (Homo sapiens, UniProt P78367 192-278, P234S).
Chain of NKX3-2 (Homo sapiens, UniProt P78367 192-278, P234S) (P78367 192-278 P234S): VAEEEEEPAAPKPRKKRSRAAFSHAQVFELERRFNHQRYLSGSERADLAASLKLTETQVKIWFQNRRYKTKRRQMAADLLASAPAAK
Experiment [20] addresses NKX3-2 (Homo sapiens, UniProt P78367 192-278).

These results are taken from paper PMC11006913.

Residue numbers refer to the chain shown, from its start.

Chain of NKX2-5 (Homo sapiens, UniProt P52952 125-210, R139K) (P52952 125-210 R139K): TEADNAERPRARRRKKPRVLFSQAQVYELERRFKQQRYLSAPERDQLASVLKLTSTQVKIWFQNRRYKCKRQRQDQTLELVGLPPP
Chain of NKX2-5 (Homo sapiens, UniProt P52952 125-210) (P52952 125-210): as the sequence (P52952 125-210 R139K) above, with K15R counted along it
Chain of NKX3-2 (Homo sapiens, UniProt P78367 192-278) (P78367 192-278): as the sequence (P78367 192-278 P234S) above, with S43P counted along it
Chain of ALX1 (Homo sapiens, UniProt Q15699 118-204) (Q15699 118-204): as the sequence (Q15699 118-204 L144V) above, with V27L counted along it

As for CTTAAGTA, the binding signal in [1] was 12.9 upbm affinity estimate (log intensity, higher = more binding, comparable within an allelic series); in experiment [2] it was 12.6 upbm affinity estimate (log intensity, higher = more binding, comparable within an allelic series); in experiment [3], 12.9 upbm affinity estimate (log intensity, higher = more binding, comparable within an allelic series); in experiment [4], 12.5 upbm affinity estimate (log intensity, higher = more binding, comparable within an allelic series); in [5], 11.7 upbm affinity estimate (log intensity, higher = more binding, comparable within an allelic series); in experiment [6], 9.02 upbm affinity estimate (log intensity, higher = more binding, comparable within an allelic series). The binding signal was 13.7 upbm affinity estimate (log intensity, higher = more binding, comparable within an allelic series) in experiment [7]; 8.85 upbm affinity estimate (log intensity, higher = more binding, comparable within an allelic series) in experiment [8]; 13.1 upbm affinity estimate (log intensity, higher = more binding, comparable within an allelic series) in experiment [9]; 10.9 upbm affinity estimate (log intensity, higher = more binding, comparable within an allelic series) in experiment [10]; 9.39 upbm affinity estimate (log intensity, higher = more binding, comparable within an allelic series) in [11]; 12.8 upbm affinity estimate (log intensity, higher = more binding, comparable within an allelic series) in experiment [12].

Consider ACCAGCTG, for which the binding signal in [1] was 8.74 upbm affinity estimate (log intensity, higher = more binding, comparable within an allelic series); in [13] it was 7.92 upbm affinity estimate (log intensity, higher = more binding, comparable within an allelic series); in [14], 8.2 upbm affinity estimate (log intensity, higher = more binding, comparable within an allelic series); in experiment [15] it was 8.14 upbm affinity estimate (log intensity, higher = more binding, comparable within an allelic series); in experiment [12] it was 9.02 upbm affinity estimate (log intensity, higher = more binding, comparable within an allelic series).

As for CCGGCGCG, the binding signal is 8.28 upbm affinity estimate (log intensity, higher = more binding, comparable within an allelic series) in experiment [1]; 6.28 upbm affinity estimate (log intensity, higher = more binding, comparable within an allelic series) in experiment [6]; 6.34 upbm affinity estimate (log intensity, higher = more binding, comparable within an allelic series) in experiment [8]; 6.04 upbm affinity estimate (log intensity, higher = more binding, comparable within an allelic series) in experiment [11]; 8.51 upbm affinity estimate (log intensity, higher = more binding, comparable within an allelic series) in experiment [12].

ATCAAGTG: the binding signal in [1] was 12.8 upbm affinity estimate (log intensity, higher = more binding, comparable within an allelic series); in experiment [16] it was 10.2 upbm affinity estimate (log intensity, higher = more binding, comparable within an allelic series); in experiment [2] it was 12.6 upbm affinity estimate (log intensity, higher = more binding, comparable within an allelic series); in experiment [3], 13 upbm affinity estimate (log intensity, higher = more binding, comparable within an allelic series); in experiment [4], 12.4 upbm affinity estimate (log intensity, higher = more binding, comparable within an allelic series); in experiment [17] it was 10.4 upbm affinity estimate (log intensity, higher = more binding, comparable within an allelic series). Further, the binding signal in experiment [5] was 12 upbm affinity estimate (log intensity, higher = more binding, comparable within an allelic series); in experiment [7], 13.7 upbm affinity estimate (log intensity, higher = more binding, comparable within an allelic series); in experiment [9] it was 13.1 upbm affinity estimate (log intensity, higher = more binding, comparable within an allelic series); in [10], 10.7 upbm affinity estimate (log intensity, higher = more binding, comparable within an allelic series); in experiment [12], 12.6 upbm affinity estimate (log intensity, higher = more binding, comparable within an allelic series).

Regarding CACTTATA, the binding signal in [1] was 13.1 upbm affinity estimate (log intensity, higher = more binding, comparable within an allelic series); in [2], 12.6 upbm affinity estimate (log intensity, higher = more binding, comparable within an allelic series); in [3] it was 13 upbm affinity estimate (log intensity, higher = more binding, comparable within an allelic series); in [4], 12.5 upbm affinity estimate (log intensity, higher = more binding, comparable within an allelic series); in experiment [5], 12.1 upbm affinity estimate (log intensity, higher = more binding, comparable within an allelic series); in experiment [7], 13.8 upbm affinity estimate (log intensity, higher = more binding, comparable within an allelic series). Also, the binding signal in experiment [9] was 13.2 upbm affinity estimate (log intensity, higher = more binding, comparable within an allelic series); in [18], 10.2 upbm affinity estimate (log intensity, higher = more binding, comparable within an allelic series); in experiment [10], 11.2 upbm affinity estimate (log intensity, higher = more binding, comparable within an allelic series); in experiment [19], 12.7 upbm affinity estimate (log intensity, higher = more binding, comparable within an allelic series); in experiment [12], 12.8 upbm affinity estimate (log intensity, higher = more binding, comparable within an allelic series); in experiment [20], 12.8 upbm affinity estimate (log intensity, higher = more binding, comparable within an allelic series).

For GTACTTAA, the binding signal in experiment [1] was 13.1 upbm affinity estimate (log intensity, higher = more binding, comparable within an allelic series); in experiment [2], 12.8 upbm affinity estimate (log intensity, higher = more binding, comparable within an allelic series); in experiment [3], 13.2 upbm affinity estimate (log intensity, higher = more binding, comparable within an allelic series); in [4] it was 12.6 upbm affinity estimate (log intensity, higher = more binding, comparable within an allelic series); in experiment [5], 12 upbm affinity estimate (log intensity, higher = more binding, comparable within an allelic series); in experiment [7], 13.9 upbm affinity estimate (log intensity, higher = more binding, comparable within an allelic series). Also, the binding signal in experiment [9] was 13.3 upbm affinity estimate (log intensity, higher = more binding, comparable within an allelic series); in [10] it was 11.2 upbm affinity estimate (log intensity, higher = more binding, comparable within an allelic series); in experiment [19], 12.7 upbm affinity estimate (log intensity, higher = more binding, comparable within an allelic series); in experiment [12] it was 12.9 upbm affinity estimate (log intensity, higher = more binding, comparable within an allelic series); in [20] it was 12.8 upbm affinity estimate (log intensity, higher = more binding, comparable within an allelic series).

Take CACTTAGA: the binding signal in [1] was 12.6 upbm affinity estimate (log intensity, higher = more binding, comparable within an allelic series); in experiment [5], 11.7 upbm affinity estimate (log intensity, higher = more binding, comparable within an allelic series); in experiment [7], 13.6 upbm affinity estimate (log intensity, higher = more binding, comparable within an allelic series); in experiment [10] it was 10.8 upbm affinity estimate (log intensity, higher = more binding, comparable within an allelic series); in experiment [19], 12.6 upbm affinity estimate (log intensity, higher = more binding, comparable within an allelic series); in experiment [12], 12.4 upbm affinity estimate (log intensity, higher = more binding, comparable within an allelic series). In addition, the binding signal in [20] was 12.8 upbm affinity estimate (log intensity, higher = more binding, comparable within an allelic series).
